Laboratory results as given in PubChem BioAssay (NCI).
About 83,000 compounds went through this panel and 20% of them were active in at least one assay; those are over-represented in the sample as a whole.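 Plates (96-well) were seeded with cells, treated with compound at one concentration, and incubated for 48 hours before percent growth was determined.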 A number with no mark means an inactive call. The source made the active and inactive calls. Rule for the calls: active = growth percent below 10; inactive = the rest.

System: HL-60(TB) leukemia
Assay: NCI-60 one-dose screen, 48 h (100 = growth as untreated, 0 = no growth, -100 = all killed)
Details: 10 µM unless noted

Compound | growth
COc1cc(C2C(C(=O)OCc3ccccc3)=C(C)NC(C)=C2C(=O)OCc2ccccc2)cc(OC)c1OC | 5.01% (active)
O=C1CSC(=S)N1/N=C/c1ccc(Cl)s1 | 91%
Nc1c(C(=O)Nc2cccc(Cl)c2)sc2ncc(Cl)cc12 | 88.7%
C/C(=N\N=C1/SCC(=O)N1c1ccccc1)c1ccco1 | 99%
Cl.[Pt].[c-]1ccccc1-c1ccccn1.c1ccc(P(c2ccccc2)C([PH+](c2ccccc2)c2ccccc2)[PH+](c2ccccc2)c2ccccc2)cc1 | 7.19% (active)
O=C(CSc1nc2ccc([N+](=O)[O-])cc2[nH]1)Nc1cccc([N+](=O)[O-])c1 | 57.5%
